In PubChem BioAssay (NCATS):
Values joined by “and” are separate entries in the source; they are usually repeats but may differ in a detail not shown here. Equal values may be shown once. Records with an inconclusive call do not appear. Where a call stands in place of a potency, no number is given. Active and inactive are the calls of the source. Unless noted, calls come from the whole dose curve; as a rule, active = well fitted curve in the direction sought with a large enough effect; inconclusive = small, poorly fitted or top-dose-only effect, or another doubt; inactive = no such curve, though single readings can be large; an effect the other way counts as inactive or inconclusive. Where a SMILES comes first, the peptide text is derived from it. The star is where a group is joined. AFC = O=c1cc(C(F)(F)F)c2ccc(N*)cc2o1

Assays:
[1] = target: Cytochrome P450 2D6 (Homo sapiens) (UniProt P10635); assay: Cytochrome P450 family 2 subfamily D member 6 (CYP2D6) small molecule antagonists: luciferase biochemical (cell-free) qHTS assay (AID 1645840; active = well fitted curve in the direction sought with a large enough effect in the repeat runs; an effect the other way counts as inactive or inconclusive; note: nearly all actives have a fitted effect of over 55% in size; note: potency is the fitted concentration of half-maximal effect)
Cytochrome P450 2D6 (Homo sapiens), sequence (P10635 whole entry, looked up): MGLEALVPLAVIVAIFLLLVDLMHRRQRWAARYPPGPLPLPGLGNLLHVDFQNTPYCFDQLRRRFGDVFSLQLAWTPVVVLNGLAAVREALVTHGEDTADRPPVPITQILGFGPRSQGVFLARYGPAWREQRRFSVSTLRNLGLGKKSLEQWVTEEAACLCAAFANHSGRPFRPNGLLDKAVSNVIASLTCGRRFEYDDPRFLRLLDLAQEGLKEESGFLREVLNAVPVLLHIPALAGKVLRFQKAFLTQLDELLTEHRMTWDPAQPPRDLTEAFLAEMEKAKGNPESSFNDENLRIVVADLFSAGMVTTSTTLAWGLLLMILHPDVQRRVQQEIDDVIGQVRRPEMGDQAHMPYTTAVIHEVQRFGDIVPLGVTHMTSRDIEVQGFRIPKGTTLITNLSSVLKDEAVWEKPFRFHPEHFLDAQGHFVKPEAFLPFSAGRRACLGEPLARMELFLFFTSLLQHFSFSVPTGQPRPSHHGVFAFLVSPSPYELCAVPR
Procedure, shortened: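 P450-Glo luminescent screen: recombinant CYP2D6 enzyme–proluciferin substrate mix preincubated with compound 10 min at room temperature, then NADPH regeneration added for 1 h at room temperature. Detection reagent added for 20 min; luciferin light read as relative luminescence units.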

[2] = Primary qHTS for inhibitors of nuclear receptor binding SET domain protein 2 (NSD2) in an isogenic RCH-ACV NSD2 p.E1099K mutant (9B) (AID 1645876); note: nearly all actives have a fitted effect of over 70% in size
[3] = Primary qHTS for inhibitors of nuclear receptor binding SET domain protein 2 (NSD2) in an RCH-ACV wild type WT cells (2C) (AID 1645877); note: nearly all actives have a fitted effect of over 70% in size; note: potency is the fitted concentration of half-maximal effect
[4] = target: Cytochrome P450 2C9 (Homo sapiens) (UniProt P11712); assay: Cytochrome P450 family 2 subfamily C member 9 (CYP2C9) small molecule antagonists: luciferase biochemical (cell-free) qHTS assay (AID 1645842; active = well fitted curve in the direction sought with a large enough effect in the repeat runs; an effect the other way counts as inactive or inconclusive; note: nearly all actives have a fitted effect of over 55% in size; note: potency is the fitted concentration of half-maximal effect)
Cytochrome P450 2C9 (Homo sapiens), sequence (P11712 whole entry, looked up): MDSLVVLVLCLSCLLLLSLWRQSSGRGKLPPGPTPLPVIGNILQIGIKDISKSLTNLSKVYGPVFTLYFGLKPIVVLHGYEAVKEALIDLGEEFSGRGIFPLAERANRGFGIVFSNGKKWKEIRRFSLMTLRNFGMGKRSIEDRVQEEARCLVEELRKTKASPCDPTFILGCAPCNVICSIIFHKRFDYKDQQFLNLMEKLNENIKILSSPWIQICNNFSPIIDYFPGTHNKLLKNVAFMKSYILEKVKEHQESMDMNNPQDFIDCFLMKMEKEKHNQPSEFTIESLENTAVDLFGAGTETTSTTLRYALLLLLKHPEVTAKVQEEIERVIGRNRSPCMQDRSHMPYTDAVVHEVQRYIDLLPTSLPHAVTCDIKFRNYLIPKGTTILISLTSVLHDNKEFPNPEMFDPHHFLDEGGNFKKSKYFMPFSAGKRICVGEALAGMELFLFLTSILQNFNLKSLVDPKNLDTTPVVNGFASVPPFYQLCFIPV
Procedure, shortened: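 Luminescence, after 20 min with luciferin detection reagent, reflected CYP2C9 turnover during a 1 h NADPH-driven reaction at 37C. Enzyme-substrate mix contained 0.4% bovine serum albumin and was preincubated with compound 10 min at room temperature.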

[5] = NCATS anti-infectives library activity on HEK293 viability as a counter-qHTS vs the C. elegans viability qHTS (AID 1745854);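 note: HEK293 cells exposed to compounds for 24 hr before the viability read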
Procedure, shortened: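 Compounds were acoustically plated (several concentrations, 1:5, final up to 41.7 uM), then 1500 HEK293 cells added per well and incubated 24 hr at 37C, 5% CO2. CellTiter-Glo was added and luminescence read after 10 min.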

[6] = target: Catechol O-methyltransferase (Homo sapiens) (UniProt P21964); assay: Confirmatory Screen for Target Class Profiling of Small Molecule Inhibitors of Methyltransferases (AID 1745852); settings: MTase-Glo luminescence, SAH detection, recombinant enzyme; measured here: COMT max response; stronger effect = lower value
Catechol O-methyltransferase (Homo sapiens), sequence (P21964 whole entry, looked up): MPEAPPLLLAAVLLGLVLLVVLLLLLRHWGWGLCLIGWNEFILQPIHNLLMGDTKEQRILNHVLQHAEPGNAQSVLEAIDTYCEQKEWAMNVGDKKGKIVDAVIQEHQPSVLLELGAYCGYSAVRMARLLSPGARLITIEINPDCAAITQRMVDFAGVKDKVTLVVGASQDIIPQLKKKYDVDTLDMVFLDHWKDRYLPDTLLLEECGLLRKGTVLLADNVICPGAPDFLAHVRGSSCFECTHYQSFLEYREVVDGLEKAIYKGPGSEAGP

[7] = target: Guanidinoacetate N-methyltransferase (Homo sapiens) (UniProt Q14353); assay: as above; settings: activity change, negative = inhibition: at 57.3 µM (top of the series) unless noted
[8] = target: Nicotinamide N-methyltransferase (Homo sapiens) (UniProt P40261); assay: as above; settings: MTase-Glo luminescence, SAH detection, recombinant enzyme; measured here: NNMT max response; stronger effect = lower value
Nicotinamide N-methyltransferase (Homo sapiens), sequence (P40261 whole entry, looked up): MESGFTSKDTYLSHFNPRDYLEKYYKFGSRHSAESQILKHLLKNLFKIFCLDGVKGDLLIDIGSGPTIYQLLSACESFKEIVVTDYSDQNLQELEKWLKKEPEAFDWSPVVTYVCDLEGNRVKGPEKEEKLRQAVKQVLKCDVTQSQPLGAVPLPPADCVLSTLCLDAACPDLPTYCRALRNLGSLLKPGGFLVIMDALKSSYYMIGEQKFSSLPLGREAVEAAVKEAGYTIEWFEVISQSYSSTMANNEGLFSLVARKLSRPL

[9] = target: Phenylethanolamine N-methyltransferase (Homo sapiens) (UniProt P11086); assay: as above; settings: MTase-Glo luminescence, SAH detection, recombinant enzyme; measured here: PNMT max response; stronger effect = lower value
Phenylethanolamine N-methyltransferase (Homo sapiens), sequence (P11086 whole entry, looked up): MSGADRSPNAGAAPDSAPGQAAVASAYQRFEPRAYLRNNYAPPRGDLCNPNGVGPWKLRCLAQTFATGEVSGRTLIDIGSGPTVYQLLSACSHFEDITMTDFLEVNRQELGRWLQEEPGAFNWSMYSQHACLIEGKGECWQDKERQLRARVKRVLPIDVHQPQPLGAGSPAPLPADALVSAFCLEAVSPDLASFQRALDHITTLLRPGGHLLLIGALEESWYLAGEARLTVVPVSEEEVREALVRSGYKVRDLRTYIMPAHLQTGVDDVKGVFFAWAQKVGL

[10] = target: N-terminal Xaa-Pro-Lys N-methyltransferase 1 (Homo sapiens) (UniProt Q9BV86); assay: Confirmatory qHTS for Inhibitors of N-terminal methyltransferase 1 (NTMT1): MTaseGlo Assay (AID 1645874);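 note: luminescence from SAH made as NTMT1 methylates SPKRIA peptide using SAM; nearly all actives have a fitted effect of over 65% in size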
N-terminal Xaa-Pro-Lys N-methyltransferase 1 (Homo sapiens), sequence (Q9BV86 whole entry, looked up): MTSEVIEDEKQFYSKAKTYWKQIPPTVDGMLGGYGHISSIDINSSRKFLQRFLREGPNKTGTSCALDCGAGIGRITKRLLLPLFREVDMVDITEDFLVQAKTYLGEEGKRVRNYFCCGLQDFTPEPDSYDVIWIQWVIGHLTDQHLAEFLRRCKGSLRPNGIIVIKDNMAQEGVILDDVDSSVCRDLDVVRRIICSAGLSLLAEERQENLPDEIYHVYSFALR
Procedure, shortened: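 Preincubation of NTMT1 (125 nM) plus SAM (100 uM) with test compounds lasted 15 min; methylation of 1 uM SPKRIA then proceeded 30 min in the dark at room temperature. Luciferase signal reported SAH produced.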

[11] = target: Rap guanine nucleotide exchange factor 3 (Homo sapiens) (UniProt O95398); assay: Confirmatory qHTS for antagonist of cAMP-regulated guanine nucleotide exchange factor 3 (EPAC1) (AID 1645880); settings: EPAC1 Rap1B-BODIPY-GDP exchange, fluorescence; note: potency is the fitted concentration of half-maximal effect; nearly all actives have a fitted effect of over 55% in size
Rap guanine nucleotide exchange factor 3 (Homo sapiens), sequence (O95398 whole entry, looked up): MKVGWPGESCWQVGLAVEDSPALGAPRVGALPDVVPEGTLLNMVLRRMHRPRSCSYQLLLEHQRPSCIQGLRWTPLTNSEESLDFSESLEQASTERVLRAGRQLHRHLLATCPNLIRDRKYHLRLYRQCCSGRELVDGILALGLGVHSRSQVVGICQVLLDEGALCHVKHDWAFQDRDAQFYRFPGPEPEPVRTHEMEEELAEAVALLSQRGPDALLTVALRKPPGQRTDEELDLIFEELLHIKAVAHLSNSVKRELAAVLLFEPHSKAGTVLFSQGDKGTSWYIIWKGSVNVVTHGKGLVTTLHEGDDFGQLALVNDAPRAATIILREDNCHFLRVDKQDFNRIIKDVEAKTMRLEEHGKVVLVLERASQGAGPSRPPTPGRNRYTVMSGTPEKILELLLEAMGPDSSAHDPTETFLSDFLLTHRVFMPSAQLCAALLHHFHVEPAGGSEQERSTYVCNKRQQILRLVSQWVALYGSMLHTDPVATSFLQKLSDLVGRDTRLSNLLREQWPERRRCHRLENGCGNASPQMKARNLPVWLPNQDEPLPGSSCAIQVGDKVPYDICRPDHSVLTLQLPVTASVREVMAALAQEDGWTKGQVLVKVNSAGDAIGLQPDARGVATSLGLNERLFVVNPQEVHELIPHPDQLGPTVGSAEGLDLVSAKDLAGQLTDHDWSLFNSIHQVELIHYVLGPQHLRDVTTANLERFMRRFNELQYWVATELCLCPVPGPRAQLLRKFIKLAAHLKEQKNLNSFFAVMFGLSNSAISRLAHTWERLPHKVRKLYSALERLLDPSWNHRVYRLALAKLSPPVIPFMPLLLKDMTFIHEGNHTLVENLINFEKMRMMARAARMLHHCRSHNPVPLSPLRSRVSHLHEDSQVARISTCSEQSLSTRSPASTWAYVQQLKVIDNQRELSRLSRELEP
Procedure, shortened: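 Nucleotide exchange uses 100 nM EPAC1, 250 nM RAP1B-BODIPY-GDP and 50 uM GDP, with compounds in a concentration-titration series. After 5 min at room temperature, fluorescence (480 nm ex/540 nm em) is read every 5 min for 30 min. Data are normalized to control ATA and DMSO.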

[12] = target: Rap guanine nucleotide exchange factor 3 (Homo sapiens) (UniProt O95398); assay: Confirmatory qHTS for agonist of cAMP-regulated guanine nucleotide exchange factor 3 (EPAC1) (AID 1645881);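 note: EPAC1 catalysed release of BODIPY-GDP from Rap1B seen as fluorescence loss; nearly all actives have a fitted effect of over 75% in size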
[13] = target: Rap guanine nucleotide exchange factor 4 (Homo sapiens) (UniProt Q8WZA2); assay: Confirmatory qHTS for agonist of cAMP-regulated guanine nucleotide exchange factor 4 (EPAC2) (AID 1645884);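 note: nucleotide exchange releases bodipy-GDP from Rap1 and this lowers its fluorescence; nearly all actives have a fitted effect of over 65% in size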
Rap guanine nucleotide exchange factor 4 (Homo sapiens), sequence (Q8WZA2 whole entry, looked up): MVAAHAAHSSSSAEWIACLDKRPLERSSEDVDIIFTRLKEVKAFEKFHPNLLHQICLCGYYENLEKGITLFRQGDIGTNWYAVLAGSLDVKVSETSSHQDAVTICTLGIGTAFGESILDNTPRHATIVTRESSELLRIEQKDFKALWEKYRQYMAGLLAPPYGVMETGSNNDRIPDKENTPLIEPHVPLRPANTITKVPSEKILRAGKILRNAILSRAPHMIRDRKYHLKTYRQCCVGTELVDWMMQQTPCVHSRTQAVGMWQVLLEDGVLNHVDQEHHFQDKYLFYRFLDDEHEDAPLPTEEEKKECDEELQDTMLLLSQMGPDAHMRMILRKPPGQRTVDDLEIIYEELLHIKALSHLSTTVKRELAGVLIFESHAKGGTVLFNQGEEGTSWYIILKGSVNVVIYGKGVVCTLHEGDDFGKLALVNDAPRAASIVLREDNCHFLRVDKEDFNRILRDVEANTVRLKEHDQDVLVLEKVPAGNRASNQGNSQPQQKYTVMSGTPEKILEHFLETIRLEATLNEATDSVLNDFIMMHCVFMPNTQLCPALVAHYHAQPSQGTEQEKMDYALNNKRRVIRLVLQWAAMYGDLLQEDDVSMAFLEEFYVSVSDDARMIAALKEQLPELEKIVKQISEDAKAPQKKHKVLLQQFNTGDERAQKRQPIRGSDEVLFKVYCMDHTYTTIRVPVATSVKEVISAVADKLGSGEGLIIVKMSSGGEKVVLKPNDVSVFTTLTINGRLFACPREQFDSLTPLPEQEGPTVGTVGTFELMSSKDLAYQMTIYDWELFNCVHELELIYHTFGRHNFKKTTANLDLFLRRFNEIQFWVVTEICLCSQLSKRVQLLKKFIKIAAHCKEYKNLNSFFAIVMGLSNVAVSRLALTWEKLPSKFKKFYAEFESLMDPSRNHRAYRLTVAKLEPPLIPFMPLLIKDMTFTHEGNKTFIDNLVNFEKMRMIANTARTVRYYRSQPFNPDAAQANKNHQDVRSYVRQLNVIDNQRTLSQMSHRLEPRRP

[14] = target: Rap guanine nucleotide exchange factor 4 (Homo sapiens) (UniProt Q8WZA2); assay: Confirmatory qHTS for antagonist of cAMP-regulated guanine nucleotide exchange factor 4 (EPAC2) (AID 1645885); note: potency is the fitted concentration of half-maximal effect; nearly all actives have a fitted effect of over 25% in size

In the case of `CNC(=O)c1ccc2cc([C@@]3(O)CCn4cncc43)ccc2c1`, the Potency [1] is reported as 12 µM (active), the Potency [2] is reported as “inactive” and the Potency [3] is reported as “inactive”.

For `COCC(=O)N1CCc2cc(-c3csc(NC(=O)c4cc(OC)cc(OC)c4)n3)ccc21`, the Potency [1] was “inactive”, the Potency [2] was “inactive” and the Potency [3] was “inactive”.

For `Cc1nnc(C(C)C)n1C1CC2CCC(C1)N2CC[C@H](NC(=O)C1CCC(F)(F)CC1)c1ccccc1` (stereo partly drawn), the Potency [4] was “inactive”, the Potency [2] was “inactive” and the Potency [3] was “inactive”. The outcome [5] was “inactive”.

In the case of `C=C(C)C(C)C1OC23CC4(CO2)C(CCC2C5(C)CCC(OC6OCC(O)C(OC7OC(CO)C(O)C(OC8OCC(O)C(O)C8O)C7O)C6OC6OC(CO)C(O)C6O)C(C)(C)C5CCC24C)C3C(C)(O)C1OC(C)=O` (stereo not drawn), the activity change, negative = viability loss [2] is reported as -26.7% [at 9.23 µM] (inactive).

For `CCOc1nc2cccc(C(=O)OCc3oc(=O)oc3C)c2n1Cc1ccc(-c2ccccc2-c2noc(O)n2)cc1`, the Potency [4] was 3.38 µM (active), the Potency [2] was “inactive” and the Potency [3] was “inactive”.

With `COc1cccc(-n2nc(C(=O)O)cc2-c2ccc(C3CCCCC3)c(Cl)c2)c1` the Potency [4] was “inactive”, the Potency [2] was “inactive” and the Potency [3] was “inactive”.

With `CC(C)(C)c1cc(CN2CCN(CC(O)c3ccc(Cl)cc3)CC2)cc(C(C)(C)C)c1O` (stereo not drawn) the Potency [4] was 8.49 µM (active).

For `O=C(/C=C/c1c(C(=O)O)[nH]c2cc(Cl)cc(Cl)c12)Nc1ccccc1`, the Potency [4] was 21.3 µM (active), the Potency [2] was “inactive” and the Potency [3] was “inactive”.

With `CC(=O)NC(C(=O)OC1CCC(C)(C)C2CC=C3C(=O)OCC3(O)C12C)C(C)C` (stereo not drawn) the Potency [2] was “inactive”.

In the case of `CC(C)(C)NCc1cc(Nc2ccnc3cc(Cl)ccc23)c2c(c1O)CCCC2`, the activity change, negative = inhibition [4] is reported as -23.1% [at 11.5 µM] (inactive), the activity change, negative = viability loss [2] is reported as -8.87% [at 0.588 µM] (inactive) and the activity change, negative = cell killing [3] is reported as -13.7% [at 0.588 µM] (inactive).

In the case of `CC[C@H]1OC(=O)C[C@@H](O)[C@H](C)[C@@H](O[C@@H]2O[C@H](C)[C@@H](O)[C@H](N(C)C)[C@H]2O)[C@@H](CCN2C[C@H](C)C[C@H](C)C2)C[C@@H](C)C(=O)/C=C/C(C)=C/[C@@H]1CO[C@@H]1O[C@H](C)[C@@H](O)[C@@H](OC)[C@H]1OC`, the Potency [4] is reported as “inactive”, the Potency [2] is reported as “inactive” and the Potency [3] is reported as “inactive”.

In the case of `COC(=O)C1=C(C#N)NC(C)=C(C(=O)OC(C)C)C1c1cccc([N+](=O)[O-])c1` (stereo not drawn), the Potency [4] is reported as 1.07 µM (active).

For `CCn1cc(C2=NOC(C(=O)Nc3c(C)n(C)n(-c4ccccc4)c3=O)C2)c(C)n1` (stereo not drawn), the Potency [4] was 1.9 µM (active), the Potency [2] was “inactive” and the Potency [3] was “inactive”.

For `Cn1c(=O)cc(N2CCCC(N)C2)n(Cc2ccccc2C#N)c1=O` (stereo not drawn), the Potency [4] was “inactive”, the Potency [2] was “inactive” and the Potency [3] was “inactive”.

For `COc1ccccc1[C@@H]1C2=C(CC(C)(C)CC2=O)Nc2n[nH]c(C(F)(F)F)c21`, the Potency [4] was 8.49 µM (active), the Potency [2] was “inactive” and the Potency [3] was “inactive”.

In the case of `CCOC(=O)c1ccc(N(C)c2csc(-c3ccccc3)n2)cc1`, the Potency [4] is reported as 0.674 µM (active), the Potency [2] is reported as “inactive” and the Potency [3] is reported as “inactive”.

For `O=C(CCCCc1ccc2ccccc2c1)C(F)(F)F`, the Potency [4] was 9.52 µM (active), the Potency [2] was “inactive” and the Potency [3] was “inactive”.

With `CC(=O)OC[C@]1(O)[C@H]2[C@H](OC(=O)CC(C)C)OC=C(CO[C@@H]3O[C@H](CO)[C@@H](O)[C@H](O)[C@H]3O)[C@H]2C[C@@H]1O` the Potency [2] was “inactive”.

For `O=S(=O)(Nc1ccc(C(O)(C(F)(F)F)C(F)(F)F)cc1)c1cccs1`, the Potency [4] was 1.9 µM (active).

For `C(#Cc1cccc(CN2CCOCC2)c1)CCN1CCCCC1`, the Potency [4] was “inactive”, the Potency [2] was “inactive” and the Potency [3] was “inactive”.

With `CC(NCc1ccc(OCc2cccc(F)c2)cc1)C(N)=O` (stereo not drawn) the Potency [4] was “inactive”, the Potency [2] was “inactive” and the Potency [3] was “inactive”.

For `Cc1ccc(Sc2cncc3sc(C(N)=O)cc23)cc1`, the Potency [2] was “inactive”.

With `CC(=O)C1CCC2(C)C3=C(CCC12C)C1(C)CCC(=O)C(C)(C)C1CC3` (stereo not drawn) the Potency [2] was “inactive”.

With `COc1cc(N2CCC(O)CC2)ccc1Nc1cc(Nc2ccccc2S(=O)(=O)C(C)C)c2cc[nH]c2n1` the Potency [4] was 6.61 µM (active), the Potency [2] was “inactive” and the Potency [3] was “inactive”. It also gave an activity [6] of 2.25%, an activity change, negative = inhibition [7] of 0% and an activity [8] of -6.54%. It also gave an activity [9] of 0.382%.

For `CC(=O)OCC(=O)[C@@]12OC3(CCCC3)O[C@@H]1C[C@H]1[C@@H]3CCC4=CC(=O)C=C[C@]4(C)[C@@]3(F)[C@@H](O)C[C@@]12C`, the Potency [4] was 13.5 µM (active).

With `CC(=O)N[C@@H](CC(C)C)C(=O)N[C@@H](CCC(=O)O)C(=O)N[C@@H](CCC(=O)O)C(=O)N[C@@H](CC(=O)O)C(=O)Nc1ccc2c(C(F)(F)F)cc(=O)oc2c1` (Ac-LEED-{AFC}) the Potency [10] was “inactive”, the Potency [2] was “inactive” and the Potency [3] was “inactive”.

With `C=CC1(C)CC(OC(=O)C(=C)C(O)COC(C)=O)C(C(=C)C(=O)OC)C(O)C1C(=C)CO` (stereo not drawn) the Potency [2] was “inactive”.

In the case of `Cc1nn(C)c2c1C(c1ccc(C(F)(F)F)cc1)C(C#N)=C(N)O2` (stereo not drawn), the Potency [4] is reported as 21.3 µM (active), the Potency [2] is reported as “inactive” and the Potency [3] is reported as “inactive”.

With `CCN(CC)Cc1cc(Nc2ccnc3cc(Cl)ccc23)ccc1O` the Potency [4] was “inactive” and the outcome [5] was “inactive”.

In the case of `COc1cc2c(cc1OC)CN(C(=O)[C@@H](NCc1ccncc1)C(C)(C)C)CC2`, the Potency [4] is reported as 1.69 µM (active), the Potency [2] is reported as “inactive” and the Potency [3] is reported as “inactive”.

For `CC(=O)OC(C)OC(=O)C(C)c1ccc(-c2ccccc2)c(F)c1` (stereo not drawn), the Potency [4] was 9.77 µM (active), the Potency [2] was “inactive” and the Potency [3] was “inactive”.

With `CCCCC(CC)COC(=O)CC(C(=O)OCC(CC)CCCC)S(=O)(=O)O` (stereo not drawn) the Potency [4] was “inactive”, the Potency [11] was 35.2 µM (active) and 9.93 µM (active) and the outcome [12] was “inactive”. For the same compound, the outcome [13] was “inactive”, the Potency [14] was 39.3 µM (active) and 31.2 µM (active) and the outcome [5] was “inactive”.

With `Cc1cccc(-c2[nH]c(CNc3ccccc3F)nc2-c2ccc3ncnn3c2)n1` the Potency [4] was 21.3 µM (active).

In the case of `CC(C)(O)c1ccc2c(c1)C(=O)CC1[C@](C)(CO)CCC[C@]21C` (stereo partly drawn), the Potency [10] is reported as “inactive”, the Potency [2] is reported as “inactive” and the Potency [3] is reported as “inactive”.

With `O=S(=O)(O)c1ccc2c(N=Nc3ccc(S(=O)(=O)O)c4ccccc34)c(O)c(S(=O)(=O)O)cc2c1` the Potency [4] was 12 µM (active).

For `O=C(NCc1ccc(OC(F)(F)F)cc1)C1c2ccccc2C(=O)N1C1CCOCC1` (stereo not drawn), the Potency [4] was 12 µM (active), the Potency [2] was “inactive” and the Potency [3] was “inactive”.

With `C[C@H](NCc1ccc(OCc2ccccc2F)cc1)C(N)=O` the Potency [4] was “inactive”, the Potency [2] was “inactive” and the Potency [3] was “inactive”.

For `CC(C)C(=O)c1cn(CC(=O)COc2ccc(Oc3ccccc3)cc2)c2ccc(C(=O)O)cc12`, the Potency [4] was “inactive”, the Potency [2] was “inactive” and the Potency [3] was “inactive”.

For `O=C(c1ccc(F)cc1)C1CCN(CCn2c(=O)nc3n(c2=O)CCCC3)CC1`, the Potency [4] was “inactive”, the Potency [2] was “inactive” and the Potency [3] was “inactive”.

For `CC1(C)CCC(C)(C)c2cc3c(cc21)Sc1ccccc1N=C3c1ccc(C(=O)O)cc1`, the Potency [4] was “inactive”, the Potency [2] was “inactive” and the Potency [3] was “inactive”.

With `O=C(O)C[C@@H](NC(=O)c1cc(-c2ccc(-c3ccncc3)cc2)cs1)c1ccccc1` the Potency [4] was 26.8 µM (active), the Potency [2] was “inactive” and the Potency [3] was “inactive”.

In the case of `CC(C)(C)NCC(O)COc1cccc2c1CCCC2=O` (stereo not drawn), the Potency [4] is reported as “inactive” and the Potency [3] is reported as 4.59 µM (active).
